We go through 40 molecules from PubChem BioAssay AID837 (The Scripps Research Institute Molecular Screening Center, 2007).

Activity calls are given as the source filed them.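 Rule for the calls: active = relative FRET score above 0.01, or acceptor fluorescence over 30% below the sample-well median; inactive = the rest.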

The assay deals with Protein Rev (Human immunodeficiency virus type 1 group M subtype B (isolate WMJ22)) (UniProt P05866). As to the kind of experiment: HIV-1 Rev-RRE binding inhibitors, retest, confirmation, biochemical, FRET, acceptor and relative FRET calls (AID 837).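 Note: relative FRET combines rise in Cy5 acceptor with fall in fluorescein donor.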 Particulars: Fl-Rev peptide / Cy5-RRE RNA FRET, 1536-well; at 8 µM.
Protein Rev (Human immunodeficiency virus type 1 group M subtype B (isolate WMJ22)), sequence (P05866 whole entry, looked up): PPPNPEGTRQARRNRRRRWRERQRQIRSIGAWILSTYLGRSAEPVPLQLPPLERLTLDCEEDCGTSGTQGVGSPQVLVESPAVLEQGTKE
For the molecule `N=c1n(CCO)c2ccccc2n1CCOc1ccccc1`, the result was inactive.
As for `CC(Nc1nc(N2CCCCC2)nc2ccccc12)c1ccccc1` (stereo not given), the molecule was called inactive.
For `CC(=O)c1ccc(NC(=O)c2ccc3nc(-c4ccco4)c(-c4ccco4)nc3c2)cc1` the value was “inactive”.
For the molecule `COc1cc2[nH]c(=O)c(C(=O)NCCCN3CCCCC3)c(O)c2cc1OC`, the result was inactive.
For `COc1cccc(Nc2nc(N)nc(-c3oc4ccccc4c3C)n2)c1` the value was “active”; for `CCN(CC)CCn1c(=N)n(CCOc2ccccc2)c2ccccc21`, “inactive”; for `OC(CN1C2=NCCCN2c2ccccc21)c1ccc(Br)cc1` (stereo not given), “inactive”.
For `COc1ccc(CN(C)C2CCCCC2)c(C)c1C` the value was “inactive”; for `COc1ccccc1NC1=NC(c2ccc(Cl)cc2)N=C(N)N1` (stereo not given), “active”; for `CCCn1c(=N)c(C(=O)NCc2ccc3c(c2)OCO3)cc2c(=O)n3cccc(C)c3nc21`, “inactive”.
On to `COC(CNc1cc(=O)oc2ccccc12)OC`, for which the result was inactive.
For `CN(C)CC(O)COc1ccc(C(C)(C)c2ccc(OCC(O)CN(C)C)cc2)cc1` (stereo not given) the value was “inactive”; for `N=c1n(CCO)c2ccccc2n1Cc1ccccc1Cl`, “inactive”; for `OC(COc1ccc2cc(Br)ccc2c1)CN1CCCC1` (stereo not given), “inactive”.
For `COc1ccc(/C=C/c2cc(-c3ccc(C)cc3)o[n+]2C)cc1` the value was “active”; for `CC(C)C(C(=O)O)N1C(=O)/C(=C/C=C/c2ccco2)SC1=S` (stereo not given), “inactive; quenches the donor”.
For `Cc1ccc(C2C3=C(NCCN=C3c3ccccc3)C(=O)N2c2ccccc2)cc1` (stereo not given) the value was “inactive”.
On to `CCN(CC)CCNC1=NCCn2c1cc1cc(OC)ccc12`, for which the outcome was active.
For `O=[N+]([O-])c1ccc2nc(-c3ccc(Cl)cc3)n(OCc3ccccc3)c2c1` the value was “inactive”; for `OCCN=c1cc(-c2ccccc2)oc2ccc(Cl)cc12`, “inactive”; for `CCC1=NNc2cccc3c(OC)ccc1c23`, “inactive”.
For `CCCCNCCCOc1cccc(Cl)c1Cl` the value was “inactive”.
For `CCOC(=O)Cn1c(=N)n(CCOc2ccc(OC)cc2)c2ccccc21` the value was “inactive”.
Turning to `O=C(O)c1ccc2c(c1)[C@@H]1C=CC[C@@H]1[C@H](c1ccccn1)N2`, the outcome was “inactive; quenches the donor”.
For `CC(C)c1ccc(CNCc2ccccc2)cc1` the value was “inactive”; for `Cc1ccc2nc(NC(=O)c3ccc(Cl)s3)sc2c1`, “inactive”.
For `CN(C)CC(O)COc1ccc(-c2ccc(C#N)cc2)cc1` (stereo not given) the value was “active”.
For `CCCCOc1ccc(CSC(=N)N)cc1[N+](=O)[O-]` the value was “inactive”.
As to `CN1CCN(Cc2cccc(Oc3ccc(Cl)cc3)c2)CC1`, the result was inactive.
For `CCOC(=O)c1cnc(SC)nc1Sc1ccccc1Cl` the value was “inactive”; for `OC(COCCC12CC3CC(CC(C3)C1)C2)CN1CCCCC1` (stereo not given), “inactive”; for `COc1ccc(C(=O)c2coc3ccc(O)c(CN4CCCC4)c23)cc1`, “inactive”.
For `NCCCCCc1nnc(SCc2ccccc2Cl)o1` the value was “inactive”; for `Cc1cc(Cl)c(OCCCNCc2ccccc2)c(Br)c1`, “inactive”.
Turning to `Nc1[nH]c(=S)[nH]c(=O)c1-c1ccccc1`, the molecule was called inactive.
On to `Cc1occc1C(=O)Nc1sc2c(c1C(N)=O)CCC(C(C)(C)C)C2` (stereo not given), for which the call was inactive.
For the molecule `CC1=NN(c2ccccc2)C(=O)C1N=Nc1ccc(N)cc1` (stereo not given), the outcome was “active; fluoresces like the acceptor”.
With `c1ccc(COc2ccc(OCCCCN3CCCCC3)cc2)cc1`, the result was inactive.
For `Cc1c(Cl)cccc1Nc1nc(N)nc(CN2CCCCCC2)n1` the value was “inactive”; for `CCOC(=O)[C@@H]1CCNC[C@@H]1c1ccccc1`, “inactive”.
